{
  "source": "PubChem BioAssay (NCATS)",
  "note": "Inconclusive results are not listed. Where a call stands in place of a potency, no number is given. Active and inactive are the calls of the source. The call rests on the fitted dose curve; in most records, active means well fitted activation curve with a large enough effect; inconclusive means small, poorly fitted or top-dose-only effect; inactive means flat fitted curve, though single readings scatter. Potency means the concentration at half of the fitted maximal effect.",
  "data": [
    {"assay": "Validation screen for small molecules that induce DNA re-replication in MCF 10A normal breast cells (AID 463097); further: nearly all actives have a fitted effect of over 60% in size", "conditions": "MCF 10A cells, DNA re-replication phenotype imaging; series mostly up to 46.1 µM", "text": "NIH Molecular Libraries Probe Production Network [MLPCN]\nNIH Chemical Genomics Center [NCGC]\nAssay Provider: Melvin DePamphilis, NICHD, NIH\nEukaryotic cells normally restrict genome duplication to once per cell division. When this process is aberrant, DNA re-replication occurs when cells reinitiate DNA replication before the first round of replication is complete. DNA re-replication induces the DNA damage response, arrests cell proliferation, and triggers apoptosis. The cell cycle components cyclin A, Cdt-1, Cdc6 and geminin are critical regulators of this process and their misregulation results in DNA re-replication in normal and cancer cells. To identify compounds that induce re-replication in normal cells, an image-based assay was used to measure DNA content of nuclei, as detected by the fluorescent DNA binding dye, Hoechst. Cell nuclei were imaged by a fluorescence scanning plate imager and compounds that induce DNA re-replication were identified by the increase of nuclei with elevated fluorescence intensity.\nFor screening, 250 cells in 5 uL/well were dispensed into black clear 1536-well plates (Aurora) using a solenoid-based dispenser. Following transfer of 23 nL compound or DMSO vehicle by a pin tool, the plates were incubated 48 hr at 37 C and 5% CO2. After addition of 1 uL/well Hoescht stain, the plates were incubated 40 min at 37 C, 5% CO2 and total intensity of fluorescent objects (nuclei) were enumerated by an Acumen Explorer Ex3 (TTP LabTech) fluorescence scanning plate imager (405 nm excitation, 500-530 nm emission).\nKeywords: NIH Roadmap, MLPCN, MLI, MLSMR, qHTS, NCGC, DNA replication, cancer", "values": [
      {"smiles": "CC(C)=CCC/C(C)=C/CC/C(C)=C/CSc1ccccc1C(=O)O", "Potency": "11.2 µM (active)"},
      {"smiles": "NCCNS(=O)(=O)c1cccc2cnccc12", "Potency": "inactive"},
      {"smiles": "N#C/C(=C\\c1ccc(O)c(O)c1)C(=O)Nc1ccccc1", "Potency": "12.6 µM (active)"},
      {"smiles": "C1CCC(N=C(NC23CC4CC(CC(C4)C2)C3)N2CCOCC2)CC1", "Potency": "inactive"},
      {"smiles": "S=C(Nc1ccccc1)Nc1nccs1", "Potency": "inactive"},
      {"smiles": "Cn1cnc2c(NC3CCCC3)ncnc21", "Potency": "inactive"},
      {"smiles": "O=C(OCCN1CCCCC1)c1c[nH]c2ccccc12", "Potency": "inactive"},
      {"smiles": "COc1[nH]c2ccc(F)cc2c1C(=O)OCC1CCN(CCNS(C)(=O)=O)CC1", "Potency": "inactive"},
      {"smiles": "Cc1ccc(OCC(O)C(C)NC(C)C)c2c1CCC2", "note": "(configuration not stated)", "Potency": "inactive"},
      {"smiles": "C/C=C1\\C(=O)CC2C3CCC4=CC(=O)CC[C@]4(C)C3CC[C@]12C", "note": "(some centres not stated)", "Potency": "inactive"},
      {"smiles": "Cc1cccc(/C=C/c2ccccc2)n1", "Potency": "inactive"},
      {"smiles": "C[N+](C)(C)CCC(=O)c1cccc2ccccc12", "Potency": "1.78 µM (active)"},
      {"smiles": "CC(N)=NCc1cccc(CN)c1", "Potency": "inactive"},
      {"smiles": "Oc1cc2c(c(Cl)c1O)CCNCC2c1ccccc1", "note": "(configuration not stated)", "Potency": "inactive"},
      {"smiles": "COC(=O)c1c(-c2cc(OC)c(OC)c(OC)c2)c2ccnc(OCc3ncccn3)c2c(=O)n1Cc1ccnc(C)c1", "Potency": "inactive"},
      {"smiles": "Nc1c(S(=O)(=O)O)cc(Nc2ccc(Nc3nc(Cl)nc(Nc4ccc(S(=O)(=O)O)cc4)n3)c(S(=O)(=O)O)c2)c2c1C(=O)c1ccccc1C2=O", "Potency": "inactive"},
      {"smiles": "CN(C)CCCCSC(=N)N", "Potency": "inactive"},
      {"smiles": "Cc1cccc(C)c1NC(=O)C[N+](C)(C)C", "Potency": "inactive"},
      {"smiles": "O=C(Nc1cc(C(=O)Nc2ccc(S(=O)(=O)O)cc2S(=O)(=O)O)cc(C(=O)Nc2ccc(S(=O)(=O)O)cc2S(=O)(=O)O)c1)Nc1cc(C(=O)Nc2ccc(S(=O)(=O)O)cc2S(=O)(=O)O)cc(C(=O)Nc2ccc(S(=O)(=O)O)cc2S(=O)(=O)O)c1", "Potency": "inactive"},
      {"smiles": "CCCn1c(=O)c2[nH]c(-c3ccc(OCC(=O)Nc4ccc(C#N)cc4)cc3)nc2n(CCC)c1=O", "Potency": "inactive"},
      {"smiles": "O=C(O)c1cc(=O)c2ccc(Cl)cc2[nH]1", "Potency": "inactive"},
      {"smiles": "NC(CCC(=O)NCS(=O)(=O)O)C(=O)O", "note": "(configuration not stated)", "Potency": "inactive"}
    ]}
  ]
}
